Screening data from PubChem BioAssay.
NS1 function inh – qHTS Assay for Inhibitors of Influenza NS1 Protein Function | 270,000 compounds, 0.4% hits | Potency, µM (doses to about 46.1 µM), inactives show top-dose activity, positive = more growth; calls by dose curve; also: actives are rising curves; nearly all actives have a fitted effect of over 50% in size
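Recovery from NS1-induced slow growth read by OD600 in budding yeast switched to galactose assay medium (pH 6.0, -URA) at 1:100 dilution. Compound 23 nl per well; the matching strain lacking NS1 serves as control.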
Sm TGR block – qHTS Assay for the Inhibitors of Schistosoma Mansoni Peroxiredoxins. purified TGR, DTNB reduction, TNB absorbance 405 nm. Potency, µM (doses to about 114 µM), without a hit: top-dose activity change, negative = inhibition, usual class: inhibitors. 360,000 compounds, 3% hits. AID 485364, 2010; also: % is scaled to controls: 0 for no effect and ±100 for the full control effect; nearly all actives have a fitted effect of over 60% in size
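First, TGR (20 nM dispensed) and NADPH were mixed with compound. Second, a 15 min room-temperature incubation followed. Third, further NADPH and then DTNB were added to start the reaction. Finally, TNB absorbance was monitored kinetically.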
Pf growth 48h – Primary qHTS for delayed death inhibitors of the malarial parasite plastid, 48 hour incubation | P. falciparum luciferase growth in erythrocytes, 48 h | Potency, µM (top dose mostly 28.7 µM), without a hit: at the highest dose activity change, negative = inhibition, usual class: inhibitors | 310,000 compounds, 5.9% hits | AID 504832, 2011; also: % is scaled to controls: 0 for no effect and ±100 for the full control effect
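Compounds are pin-transferred into medium, infected erythrocytes (2% hematocrit, 0.1% parasitemia final) are added, and plates sit one parasite generation at 37 C in 5% CO2. Detection reagent is then added and luminescence measured.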
Pf growth 96h – Primary qHTS for delayed death inhibitors of the malarial parasite plastid, 96 hour incubation; P. falciparum luciferase reporter growth, 96 h; Potency, µM (doses to about 28.7 µM), for the others: at the highest dose activity change, negative = inhibition, actives largely listed as inhibitors; 320,000 compounds, 6.9% hits; also: % is scaled to controls: 0 for no effect and ±100 for the full control effect
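Erythrocytes infected with luciferase-expressing P. falciparum were dispensed at 2% hematocrit and 0.05% parasitemia (final), then incubated with compounds 96 hours at 37 C in 5% CO2. Luminescence after detection reagent addition reported growth.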
AMA1 RON2 block – qHTS for Inhibitors of AMA1-RON; Towards Development of Antimalarial Drug Lead: Primary Screen; AlphaScreen AMA1-biotinylated RON2 peptide binding; Plasmodium falciparum AMA1 (3D7) - RON2 peptide interaction; Potency, µM (series often up to 58.2 µM), inactives show at the highest dose activity change, negative = inhibition, usual class: inhibitors; AID 720542, 2013; 360,000 compounds, 0.2% hits;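 also: 0% = vehicle wells and -100% = peptide control; nearly all actives have a fitted effect of over 45% in size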
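AMA1 (3D7) with his tag at 25 nM final met compounds first, then biotinylated RON2 peptide at 25 nM; detection used donor plus acceptor beads, 10 µg/mL apiece, read by AlphaScreen after 30 min at room temperature.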
* = called active by the depositor; [ ] = remark or other dose. This is a sample that favours compounds with a hit; in the whole collection about 11% have one here. Unless noted, calls follow the shape of the dose curve; as a rule, active = well fitted curve in the direction sought with a large enough effect; inconclusive = small, poorly fitted or top-dose-only effect, or another doubt; inactive = no such curve, though single readings can be large; an effect the other way counts as inactive or inconclusive. Potency is read from the fitted curve at half-maximal effect.

What do the screens show for `CCN(CC(=O)Nc1ccc(OC)cc1)C(=O)c1ccc(N2C(=O)CCC2=O)cc1`?
Sm TGR block: -0.5%; Pf growth 48h: -2.7%; Pf growth 96h: -12.0%; AMA1 RON2 block: 18.2%

What do the screens show for `Cc1cc(C)n(-c2ccc(C(=O)C(C#N)c3nc4ccccc4n3C)cc2)n1` (stereo not given)?
NS1 function inh: -0.5%; Sm TGR block: 0.7%; Pf growth 48h: 18.2%; Pf growth 96h: 9.28µM*; AMA1 RON2 block: 15.1%

How did Cc1c(NC(=O)CSc2nnc3c4ccccc4n(CCc4ccccc4)c3n2)c(=O)n(-c2ccccc2)n1C do in these assays?
NS1 function inh: 19.7%; Sm TGR block: -0.1%; Pf growth 48h: -8.2%; Pf growth 96h: 50.7%; AMA1 RON2 block: -8.6%

Results for O=C(c1ccccc1)c1nc2ccccc2n(CCCn2c(=O)c(C(=O)c3ccccc3)nc3ccccc32)c1=O ?
NS1 function inh: 27.9%; Sm TGR block: 1.0%; Pf growth 48h: 3.7µM*; Pf growth 96h: inconclusive; AMA1 RON2 block: -5.2%

How did CC[n+]1c(/C=C/C=C/c2ccc(N(C)C)cc2)sc2ccccc21 do in these assays?
NS1 function inh: -72.9%; Sm TGR block: inconclusive; Pf growth 48h: -10.6%; Pf growth 96h: 4.6%; AMA1 RON2 block: 17.8µM*

Results for Cc1ccc(-n2nc3c(c2NC(=O)c2c(-c4ccccc4Cl)noc2C)CSC3)cc1 ?
NS1 function inh: -18.4%; Sm TGR block: -0.9%; Pf growth 48h: 13.1µM*; Pf growth 96h: 20.1%; AMA1 RON2 block: -8.4%

What do the screens show for `COc1ccccc1N1CCN(C(=O)c2cc3ccc4ccc(C)[nH]c4c3n2)CC1`?
Sm TGR block: -1.6%

How did COc1ccccc1N1CCN(C(=O)COc2ccc(Cl)cc2Br)CC1 do in these assays?
NS1 function inh: -142.4%; Sm TGR block: -22.4%; Pf growth 48h: -27.2%; Pf growth 96h: 8.28µM*; AMA1 RON2 block: -10.6%

How did CC(C)C(c1nnnn1C1CCCCC1)N1CCOCC1 (stereo not given) do in these assays?
NS1 function inh: 4.8%; Sm TGR block: 0.0%; Pf growth 48h: -0.4%; Pf growth 96h: 34.1%; AMA1 RON2 block: 5.6%

Results for CCOCc1c(C(=O)Nc2cc(OCC)c(N3CCOCC3)cc2OCC)oc2ccccc12 ?
Sm TGR block: -2.6%; Pf growth 48h: 34.8%; Pf growth 96h: inconclusive; AMA1 RON2 block: 1.9%

How did Cc1cc(NCCCN2CCOCC2)n2nc(C)c(-c3ccccc3)c2n1 do in these assays?
NS1 function inh: 3.5%; Sm TGR block: 11.9%; Pf growth 48h: inconclusive; Pf growth 96h: inconclusive; AMA1 RON2 block: -1.5%

Results for CCN(c1ccccc1)S(=O)(=O)c1ccc(NC(=S)NC(=O)c2cccs2)cc1 ?
NS1 function inh: 22.4%; Sm TGR block: inconclusive; Pf growth 48h: inconclusive; Pf growth 96h: inconclusive; AMA1 RON2 block: 94.2%

What do the screens show for `COc1ccc(CN2CCNC(=O)C2CC(=O)NC2CCC2)c(OC)c1` (stereo not given)?
NS1 function inh: 9.6%; Sm TGR block: -66.1%; Pf growth 48h: 6.7%; Pf growth 96h: 14.7µM*; AMA1 RON2 block: -5.1%

How did Cc1csc2nc(O)c(C(=O)NC3CCCCCC3)c(=O)n12 do in these assays?
Sm TGR block: 2.5%; Pf growth 48h: 11.7µM*; Pf growth 96h: inconclusive; AMA1 RON2 block: 40.2%

What do the screens show for `Cc1noc(C)c1-c1ccc2ncnc(NCC3CCCCN3C)c2c1` (stereo not given)?
Sm TGR block: -4.4%; Pf growth 48h: 4.15µM*; Pf growth 96h: 2.33µM*

How did CCN1CCN(C(c2cc3cccc(C)c3[nH]c2=O)c2nnnn2Cc2ccccc2)CC1 (stereo not given) do in these assays?
NS1 function inh: -8.6%; Sm TGR block: -27.9%; Pf growth 48h: inconclusive; Pf growth 96h: 15.6%; AMA1 RON2 block: 30.2%

What do the screens show for `COc1ccc(-c2oc3ncn4nc(COc5cccc(C)c5C)nc4c3c2-c2ccc(OC)cc2)cc1`?
Sm TGR block: 7.6%

How did CC1CC(C)CN(S(=O)(=O)c2ccc(C(=O)OCC(=O)Nc3ccccc3)cc2)C1 (stereo not given) do in these assays?
AMA1 RON2 block: -12.0%

How did CN(C)c1ccc(-c2csc(C(C)(O)c3cccc(F)c3)n2)cc1 (stereo not given) do in these assays?
AMA1 RON2 block: 15.8µM*

Results for c1coc(-c2ccnc3nc(-n4cccc4)nn23)c1 ?
Sm TGR block: -13.7%; Pf growth 48h: 10.4µM*; Pf growth 96h: inconclusive; AMA1 RON2 block: -13.3%

What do the screens show for `CCOc1ccccc1NC(=O)CSc1cn[nH]n1`?
Sm TGR block: 2.3%; Pf growth 48h: 5.6%; Pf growth 96h: inconclusive; AMA1 RON2 block: 15.4%

Results for Cc1nc2ccc(S(=O)(=O)NC(CC(C)C)C(=O)NCc3ccc(Cl)cc3)cc2s1 (stereo not given) ?
Sm TGR block: -2.2%

What do the screens show for `CCCC(c1nnnn1Cc1ccco1)N1CCN(c2cc(Cl)ccc2C)CC1` (stereo not given)?
NS1 function inh: -39.7%; Sm TGR block: 6.0%; Pf growth 48h: 10.4µM*; Pf growth 96h: 154.6%; AMA1 RON2 block: inconclusive

What do the screens show for `O=C(Nc1nccs1)c1ccc(Br)o1`?
NS1 function inh: -2.3%; Sm TGR block: -3.5%; Pf growth 48h: 174.0%; Pf growth 96h: 185.2%; AMA1 RON2 block: 17.3%

How did CCN1/C(=C\C=C\C2=[N+](CC)c3ccccc3C2(C)C)C(C)(C)c2ccccc21 do in these assays?
NS1 function inh: -40.5%; Sm TGR block: -9.0%; Pf growth 96h: 0.147µM*; AMA1 RON2 block: 14.1µM*

How did Nc1ncnc2c1ncn2[C@@H]1O[C@H](CNS(=O)(=O)CCCCl)[C@@H](O)[C@H]1O do in these assays?
AMA1 RON2 block: 10.8%

How did Cn1c(N)c(C(=O)CSc2nnc(-c3ccccc3F)n2C2CC2)c(=O)n(C)c1=O do in these assays?
Sm TGR block: 7.8%; Pf growth 48h: inconclusive; Pf growth 96h: 13.3%; AMA1 RON2 block: 25.8%

How did CC1(C)CC(=O)C=C(/C=C/c2ccccc2)C1 do in these assays?
Sm TGR block: -30.7%; Pf growth 48h: inconclusive; Pf growth 96h: 2.08µM*; AMA1 RON2 block: -10.3%

What do the screens show for `CC(C)(C)c1ccc(CSc2nnc(-c3ccccn3)n2Cc2ccco2)cc1`?
NS1 function inh: -15.5%; Sm TGR block: -27.5%; Pf growth 48h: 7.38µM*; AMA1 RON2 block: -18.5%
